{
  "source": "the supplement of paper PMC10037445",
  "key": {"RAW-Dual [1]": {"test_system": "RAW-Dual", "assay": "NF-kB SEAP reporter activity, fold change vs agonist alone; cytotoxicity flag (confluency mask): not cytotoxic; higher = enhanced NF-kB activity", "method_in_brief": "(§1)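 Library stock was pin-tooled at 50 nL into 384-well plates of RAW-Dual macrophages (50,000 cells/well, DMEM), followed 1 h later by a PRR agonist, and the cells were kept at 37 °C, 5% CO2. Supernatant collected after 20 hours was read for IRF by QuantiLuc luminescence and for NF-κB by QuantiBlue absorbance at 620 nm. Reporter activity is fold change over agonist-alone wells, and a well counted as cytotoxic when its IncuCyte confluency was below 70% of agonist controls in both mask sets.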"}, "RAW-Dual [2]": {"test_system": "RAW-Dual", "assay": "NF-kB SEAP reporter activity, fold change vs agonist alone; higher = enhanced NF-kB activity", "details": "library stock concentration (final ~1000-fold dilution): 10 mM", "method_in_brief": "as §1"}, "RAW-Dual [3]": {"test_system": "RAW-Dual", "assay": "NF-kB SEAP reporter activity, fold change vs agonist alone; cytotoxicity flag (confluency mask): cytotoxic (confluency <70% of control); higher = enhanced NF-kB activity", "method_in_brief": "as §1"}, "[4]": {"details": "agonist: ODN 1826 (TLR9) 0.5 ug/mL"}, "[5]": {"details": "agonist: Pam2CSK4 (TLR2/6) 0.1 ug/mL"}, "[6]": {"details": "agonist: Pam3CSK4 (TLR2/1) 0.1 ug/mL"}, "[7]": {"details": "cytotoxicity flag (confluency mask): not cytotoxic, agonist: Imiquimod (TLR7) […]"}, "[8]": {"details": "cytotoxicity flag (confluency mask): not cytotoxic, agonist: MPLA (TLR4) […]"}},
  "note": "Several values for one entry are separate records, joined by “and”; a condition that tells them apart may be missing. Equal entries are not always repeated. The full ranking holds about 2,900 compounds; the median of “NF-kB SEAP reporter activity, fold change vs agonist alone” is about 0.99, and the highest 2% start at about 2.6. This excerpt belongs to a sample that is enriched for the highest values.",
  "data": [
    {"smiles": "Cc1cc(C)c(CN2CCc3c(Cl)cc(-c4c(C)noc4C)c(Cl)c3C2=O)c(=O)[nH]1", "note": "(library stock concentration (final ~1000-fold dilution): 10 mM)", "values": [
      {"measurement": "NF-kB SEAP reporter activity", "setting": "RAW-Dual [1]; agonist: LPS (TLR4) 0.1 ug/mL", "value": 2.16},
      {"measurement": "NF-kB SEAP reporter activity", "setting": "RAW-Dual [1]; [4]", "value": 1.51},
      {"measurement": "NF-kB SEAP reporter activity", "setting": "RAW-Dual [1]; [5]", "value": 0.917},
      {"measurement": "NF-kB SEAP reporter activity", "setting": "RAW-Dual [1]; [6]", "value": 0.98}
    ]},
    {"smiles": "Cc1cc(C)c(CN2CCc3c(Cl)cc(-c4c(C)noc4C)c(Cl)c3C2=O)c(=O)[nH]1", "values": [
      {"measurement": "NF-kB SEAP reporter activity", "setting": "RAW-Dual [2]; [7]", "value": 1.24},
      {"measurement": "NF-kB SEAP reporter activity", "setting": "RAW-Dual [2]; [8]", "value": 1.64}
    ]},
    {"smiles": "C=C(C)C1CCC2(C(=O)O)CCC3(C)C(CCC4C5(C)CCC(OC(=O)CC(C)(C)C(=O)O)C(C)(C)C5CCC43C)C12", "note": "(stereo not given) (library stock concentration (final ~1000-fold dilution): 10 mM)", "values": [
      {"measurement": "NF-kB SEAP reporter activity", "setting": "RAW-Dual [3]; agonist: LPS (TLR4) 0.1 ug/mL", "value": 1.79},
      {"measurement": "NF-kB SEAP reporter activity", "setting": "RAW-Dual [3]; [4]", "value": 0.735},
      {"measurement": "NF-kB SEAP reporter activity", "setting": "RAW-Dual [3]; [5]", "value": 0.295},
      {"measurement": "NF-kB SEAP reporter activity", "setting": "RAW-Dual [3]; [6]", "value": 0.532}
    ]},
    {"smiles": "C=C(C)C1CCC2(C(=O)O)CCC3(C)C(CCC4C5(C)CCC(OC(=O)CC(C)(C)C(=O)O)C(C)(C)C5CCC43C)C12", "note": "(stereo not given)", "values": [
      {"measurement": "NF-kB SEAP reporter activity", "setting": "RAW-Dual [2]; cytotoxicity flag (confluency mask): cytotoxic (confluency <70% of control), agonist: Imiquimod (TLR7) […]", "value": 0.823},
      {"measurement": "NF-kB SEAP reporter activity", "setting": "RAW-Dual [2]; cytotoxicity flag (confluency mask): cytotoxic (confluency <70% of control), agonist: MPLA (TLR4) […]", "value": 1.07}
    ]},
    {"smiles": "CCN(CC)Cc1ccc(C(=O)N(CCc2ccccc2OC)C2CCNC2)cc1", "note": "(stereo not given)", "values": [
      {"measurement": "NF-kB SEAP reporter activity", "setting": "RAW-Dual [2]; [7]", "value": 0.518},
      {"measurement": "NF-kB SEAP reporter activity", "setting": "RAW-Dual [2]; [8]", "value": 1.28}
    ]},
    {"smiles": "CCN(CC)Cc1ccc(C(=O)N(CCc2ccccc2OC)C2CCNC2)cc1", "note": "(stereo not given) (library stock concentration (final ~1000-fold dilution): 10 mM)", "values": [
      {"measurement": "NF-kB SEAP reporter activity", "setting": "RAW-Dual [1]; agonist: LPS (TLR4) 0.1 ug/mL", "value": 0.9},
      {"measurement": "NF-kB SEAP reporter activity", "setting": "RAW-Dual [1]; [4]", "value": 0.312},
      {"measurement": "NF-kB SEAP reporter activity", "setting": "RAW-Dual [1]; [5]", "value": 0.883},
      {"measurement": "NF-kB SEAP reporter activity", "setting": "RAW-Dual [1]; [6]", "value": 0.613}
    ]},
    {"smiles": "C=C1CCC2C(C)(COC(=O)CCC(=O)O)C(OC(=O)CCC(=O)O)CCC2(C)C1/C=C/C1=CCOC1=O", "note": "(stereo not given)", "values": [
      {"measurement": "NF-kB SEAP reporter activity", "setting": "RAW-Dual [2]; [7]", "value": 0.926},
      {"measurement": "NF-kB SEAP reporter activity", "setting": "RAW-Dual [2]; [8]", "value": 0.985}
    ]},
    {"smiles": "C=C1CCC2C(C)(COC(=O)CCC(=O)O)C(OC(=O)CCC(=O)O)CCC2(C)C1/C=C/C1=CCOC1=O", "note": "(stereo not given) (library stock concentration (final ~1000-fold dilution): 10 mM)", "values": [
      {"measurement": "NF-kB SEAP reporter activity", "setting": "RAW-Dual [1]; agonist: LPS (TLR4) 0.1 ug/mL", "value": 0.94},
      {"measurement": "NF-kB SEAP reporter activity", "setting": "RAW-Dual [1]; [4]", "value": 0.908},
      {"measurement": "NF-kB SEAP reporter activity", "setting": "RAW-Dual [1]; [5]", "value": 0.924},
      {"measurement": "NF-kB SEAP reporter activity", "setting": "RAW-Dual [1]; [6]", "value": 1.06}
    ]},
    {"smiles": "Nc1ccc2ncnc(NCCc3ccc(Oc4ccccc4)cc3)c2c1", "note": "(library stock concentration (final ~1000-fold dilution): 10 mM)", "values": [
      {"measurement": "NF-kB SEAP reporter activity", "setting": "RAW-Dual [1]; agonist: LPS (TLR4) 0.1 ug/mL", "value": "1.57 and 1.15"},
      {"measurement": "NF-kB SEAP reporter activity", "setting": "RAW-Dual [1]; [5]", "value": "0.752 and 0.456"},
      {"measurement": "NF-kB SEAP reporter activity", "setting": "RAW-Dual [1]; [6]", "value": "1.02 and 0.73"}
    ]},
    {"smiles": "Cc1ccc(CNc2ncnc3ccc(-c4ccc(CO)o4)cc23)o1", "values": [
      {"measurement": "NF-kB SEAP reporter activity", "setting": "RAW-Dual [2]; [7]", "value": 1.07},
      {"measurement": "NF-kB SEAP reporter activity", "setting": "RAW-Dual [2]; [8]", "value": 1.24}
    ]},
    {"smiles": "Nc1ccc2ncnc(NCCc3ccc(Oc4ccccc4)cc3)c2c1", "values": [
      {"measurement": "NF-kB SEAP reporter activity", "setting": "RAW-Dual [2]; [7]", "value": 1.46}
    ]},
    {"smiles": "N#Cc1ccc2ncnc(NCCc3ccccc3)c2c1", "note": "(library stock concentration (final ~1000-fold dilution): 10 mM)", "values": [
      {"measurement": "NF-kB SEAP reporter activity", "setting": "RAW-Dual [1]; agonist: LPS (TLR4) 0.1 ug/mL", "value": 2.76},
      {"measurement": "NF-kB SEAP reporter activity", "setting": "RAW-Dual [1]; [4]", "value": 1.15},
      {"measurement": "NF-kB SEAP reporter activity", "setting": "RAW-Dual [1]; [5]", "value": 1.51},
      {"measurement": "NF-kB SEAP reporter activity", "setting": "RAW-Dual [1]; [6]", "value": 1.76}
    ]},
    {"smiles": "Cc1ccc(CNc2ncnc3ccc(-c4ccc(CO)o4)cc23)o1", "note": "(library stock concentration (final ~1000-fold dilution): 10 mM)", "values": [
      {"measurement": "NF-kB SEAP reporter activity", "setting": "RAW-Dual [1]; agonist: LPS (TLR4) 0.1 ug/mL", "value": 1.16},
      {"measurement": "NF-kB SEAP reporter activity", "setting": "RAW-Dual [1]; [4]", "value": 1.35},
      {"measurement": "NF-kB SEAP reporter activity", "setting": "RAW-Dual [1]; [5]", "value": 1.21},
      {"measurement": "NF-kB SEAP reporter activity", "setting": "RAW-Dual [1]; [6]", "value": 1.4}
    ]},
    {"smiles": "N#Cc1ccc2ncnc(NCCc3ccccc3)c2c1", "values": [
      {"measurement": "NF-kB SEAP reporter activity", "setting": "RAW-Dual [2]; [7]", "value": 0.984},
      {"measurement": "NF-kB SEAP reporter activity", "setting": "RAW-Dual [2]; [8]", "value": 1.59}
    ]}
  ]
}
